PubChem BioAssay AID1851 (National Center for Advancing Translational Sciences (NCATS), 2009)
“And” between values parts separate entries of the source, which are not always exact repeats. Identical values can stand only once. About 5,800 (36%) of roughly 16,000 compounds were called active. Not shown: some 23% with an inconclusive outcome. Calls follow the shape of the dose curve; as a rule, active = well fitted curve in the direction sought with a large enough effect; inconclusive = small, poorly fitted or top-dose-only effect, or effect the other way; inactive = no such curve, though single readings can be large or run the other way. The list shows a part of the results. Some structures have more than one record in an assay (separate samples or runs), and their calls can disagree.

biological target: Cytochrome P450 2C19 (Homo sapiens) (UniProt P33261); test: Cytochrome panel assay with activity outcomes; details: recombinant CYP, pro-luciferin dealkylation, luminescence, p450-cyp2c19; series mostly up to 57.1 µM; activity, negative = inhibition: at the top concentration
Sequence (P33261 whole entry, looked up): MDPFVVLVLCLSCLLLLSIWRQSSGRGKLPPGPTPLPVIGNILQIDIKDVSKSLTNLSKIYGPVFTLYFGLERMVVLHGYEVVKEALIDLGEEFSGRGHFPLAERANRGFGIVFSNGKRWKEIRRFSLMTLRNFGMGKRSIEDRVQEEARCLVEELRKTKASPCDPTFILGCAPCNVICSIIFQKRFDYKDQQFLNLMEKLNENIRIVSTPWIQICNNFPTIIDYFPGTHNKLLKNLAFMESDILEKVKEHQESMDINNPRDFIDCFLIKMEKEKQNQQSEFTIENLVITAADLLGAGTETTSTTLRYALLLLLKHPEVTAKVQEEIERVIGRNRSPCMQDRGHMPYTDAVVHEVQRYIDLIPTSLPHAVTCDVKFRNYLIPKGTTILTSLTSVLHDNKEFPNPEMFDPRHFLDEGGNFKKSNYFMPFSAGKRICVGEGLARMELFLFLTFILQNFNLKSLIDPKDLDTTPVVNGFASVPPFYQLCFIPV
% is scaled to controls: 0 for no effect and ±100 for the full control effect.

| SMILES | activity, negative = inhibition | AC50 |
| --- | --- | --- |
| O=C1CS[C@@H](c2ccccc2Cl)c2cc(Cl)ccc2N1 | – | 25.1 µM (active) |
| CCN(CC)CCn1ncc2c(N)ncnc21 | -2.72% [at 11.4 µM] (inactive) | – |
| CN1CC[C@@]2(CCCN(C(=O)c3ccncc3)C2)C1 | -25.8% (inactive) | – |
| C=CCN1CC[C@@]23c4c5ccc(O)c4O[C@H]2/C(=N\N=C2/CC[C@@]4(O)[C@H]6Cc7ccc(O)c8c7[C@@]4(CCN6CC=C)[C@@H]2O8)CC[C@]3(O)[C@@H]1C5 | – | inactive |
| COc1cc2c(cc1O)C[C@@H]1c3c(cc(O)c(OC)c3-2)CCN1C | 12.7% [at 11.4 µM] (inactive) | – |
| c1cncc(CNCCN2CCNCC2)c1 | 7.54% [at 11.4 µM] (inactive) | – |
| C=C[C@@H]1CN2CC[C@H]1C[C@H]2[C@H](O)c1ccnc2ccccc12 | 44.5% [at 11.4 µM] (inactive) | – |
| O=C(Nc1ccccc1)N1CC2(CCN(C(=O)Oc3ccccc3)CC2)C1 | -43.7% (inactive) | – |
| NCCc1c[nH]c2ccccc12 | -13.2% (inactive) | – |
| NC(N)=NCCN=C(N)N | -3.51% [at 11.4 µM] (inactive) | – |
| COc1ccc2c(c1OC)CN1CCc3cc4c(cc3[C@H]1C2)OCO4 | – | 1.26 µM (active) |
| C=C(C)[C@H]1CN[C@H](C(=O)O)[C@@H]1CC(=O)O | 28% (inactive) | – |
| CCc1ccccc1NC(=S)NC1CC2CCC(C1)N2Cc1ccco1 (configuration not stated) | – | inactive |
| O=S1(=O)N(CCN2CC=C(c3c[nH]c4cc(F)ccc34)CC2)c2cccc3c2N1CCC3 | – | 6.31 µM (active) |
| COC(=O)[C@H]1[C@H](c2ccccc2)C(=O)[C@@]2(O)c3ccccc3O[C@@]12c1ccccc1 | -15.7% [at 11.4 µM] (inactive) | – |
| CCCCc1nc2ccccc2c(=O)n1-c1ccc(Cl)cc1[N+](=O)[O-] | 18.7% (inactive) | – |
| CCCN1CC[C@@H]2c3cc(O)ccc3CC[C@H]21 | -19% (inactive) | – |
| Cc1cc(OCC(=O)OC(C)C)c2c3c(c(=O)oc2c1)CCCC3 | – | 3.55 µM (active) |
| CN(C)[C@@H]1C(=O)C(C(N)=O)=C(O)[C@]2(O)C(=O)C3=C(O)c4c(O)cccc4[C@@](C)(O)[C@H]3[C@H](O)[C@@H]12 | -15.8% [at 25.6 µM] (inactive) | – |

| SMILES | activity, negative = inhibition | AC50 |
| --- | --- | --- |
| CN(C)c1ccc(NC(=O)CN2C(=O)CN=C(c3ccccc3)c3ccccc32)cc1 | – | 2.24 µM (active) |
| CO[C@H]1[C@H](O)[C@H](O[C@@H]2[C@H](Oc3cccc4c(O)c5c(=O)oc6ccc(C)c7c(=O)oc(c34)c5c67)O[C@@H](C)[C@H](O)[C@H]2O)O[C@@H](C)[C@@H]1O | 22.4% [at 11.4 µM] (inactive) | – |
| CCCCCCCCCOc1ccc2[nH]cc(CCN)c2c1 | – | 10 µM (active) |
| C[N+]1([O-])[C@@H]2CC[C@H]1CC(OC(=O)[C@@H](CO)c1ccccc1)C2 (some centres not stated) | 10% [at 25.6 µM] (inactive) | – |
| NC[C@@H](Cc1ccccc1)P(=O)(O)O | -0.815% [at 11.4 µM] (inactive) | – |
| COc1ccc2c(c1)[C@]13CCCC[C@@H]1[C@H](C2)N(C)CC3 | -9.18% (inactive) | – |
| N[C@H](CCCP(=O)(O)O)C(=O)O | – | inactive |
| CC(C)CN1CC2(CCN(C(=O)c3ccncc3)CC2)C1 | -41.7% (inactive) | – |
| CC(C)c1ccc(C(O)(C(=O)O)c2ccc(C(C)C)cc2)cc1 | 21.5% [at 11.4 µM] (inactive) | – |
| OC1(c2ccc(Cl)cc2)CCN(Cc2c[nH]c3ccccc23)CC1 | 26.2% (inactive) | – |
| CCCC(CCC)C(=O)O | -0.0295% (inactive) | – |
| CC(C)C12CN3CC(C(C)C)(CN(C1)C3c1cccnc1)C2=O (configuration not stated) | – | 14.1 µM (active) |
| CC[N+](CC)(CC)CCOc1cccc(OCC[N+](CC)(CC)CC)c1OCC[N+](CC)(CC)CC | -7.51% (inactive) | – |
| COc1ccc2c3c1O[C@@H]1C(=O)CC[C@@]4(O)[C@@H](C2)N(CC2CC2)CC[C@]314 | -21.4% (inactive) | – |
| CN1C(=O)COc2c(C(=O)N[C@@H]3CN4CCC3CC4)cc(Cl)cc21 | -29.5% (inactive) | – |
| C[C@H]1CC[C@]2(OC1)O[C@@H]1C[C@@H]3[C@@H]4CC[C@H]5C[C@@H](O)CC[C@]5(C)[C@@H]4CC(=O)[C@@]3(C)[C@H]1[C@@H]2C | -0.0546% [at 25.6 µM] (inactive) | – |
| CC(C)(O)/C=C\C(=O)[C@](C)(O)[C@H]1[C@H](O)C[C@]2(C)[C@@H]3CC=C4[C@@H](C=C(O)C(=O)C4(C)C)[C@]3(C)C(=O)C[C@@]12C | -7.19% [at 11.4 µM] (inactive) | – |
| CN(C)CC/C=C1\c2ccccc2Sc2ccc(Cl)cc21 | -17.3% [at 11.4 µM] (inactive) | – |
| c1ccc(CN2CCC3(CCNCC3)CC2)cc1 | – | 5.01 µM (active) |

| SMILES | activity, negative = inhibition | AC50 |
| --- | --- | --- |
| NNC(=O)c1ccc(O)cc1 | 28.3% (inactive) | – |
| N[C@H](Cc1c[nH]c2ccccc12)P(=O)(O)O | 13.8% [at 11.4 µM] (inactive) | – |
| COc1ccn(C)c(=O)c1C#N | 41% [at 25.6 µM] (inactive) | – |
| CN(CCC(=O)O)C1=Nc2ccc(Cl)cc2C(c2ccccc2)=[N+]([O-])C1 | -1.35% [at 11.4 µM] (inactive) | – |
| C=CCN1CCc2cccc3c2[C@@H]1Cc1ccc(O)c(O)c1-3 | -54% (inactive) | – |
| CC[C@H](Oc1ccc(Cl)cc1)C(=O)OC1C[C@H]2CC[C@@H](C1)N2C (some centres not stated) | – | 0.0158 µM (active) |
| CC(C)[C@@H]1CN[C@H](C(=O)O)[C@@H]1CC(=O)O | -4.7% (inactive) | – |
| CN1CCc2cc(O)cc3c2[C@H]1Cc1ccc(O)c(O)c1-3 | – | inactive |
| O=C(Nc1ccccc1)N1CCCC2(CCN(C(=O)Oc3ccccc3)CC2)C1 | – | inactive |
| Cc1ccc(S(=O)(=O)O[C@H]2CN3CCC2CC3)cc1 | 21.1% [at 11.4 µM] (inactive) | – |
| CC(C)Oc1cc(-n2c(=S)[nH]c3ccccc3c2=O)c(Cl)cc1Cl | – | 0.224 µM (active) |
| CN=C(NC#N)NCCSCc1nc[nH]c1C | – | 31.6 µM (active) |
| COCCn1c(SCc2nc3sc(C(=O)OC)c(C)c3c(=O)[nH]2)nc2ccccc21 | – | 0.708 µM (active) |
| O=C(O)CCCc1ccc(N(CCCl)CCCl)cc1 | -15% [at 25.6 µM] (inactive) | – |
| C[C@@]12CC[C@@H]3[C@H](CCC4=CC(=O)CC[C@]43C)[C@@H]1CC[C@@H]2C(=O)Cn1cnc2c(=S)nc[nH]c21 | -3.21% [at 11.4 µM] (inactive) | – |
| CC[C@@]1(O)C(=O)OCc2c1cc1n(c2=O)Cc2cc3ccccc3nc2-1 | – | inactive and 20 µM (active) |
| O=C(O)[C@@H](O)[C@@H](O)[C@@H]1[O][Sb][O][C@@H]1CO | 21.2% [at 11.4 µM] (inactive) | – |
| O=C(O)CC[N+](=O)[O-] | – | inactive |
| Cc1ncc([N+](=O)[O-])n1CCN=[N+]=[N-] | 21.1% [at 11.4 µM] (inactive) | – |
